# Shown are actives, neighbours in structure and some others; about 3.6% of the full set was active somewhere.
# Rango complex inh: prevents formation of the Rango-importin beta complex; Potency, µM (top dose mostly 92.2 µM), without a hit: at the highest dose inhibition of complex formation; Q14974; Rango CFP/YFP FRET sensor + importin beta, 45 min; 0.031% of 340,000 active; calls by dose curve;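 further: potency means the concentration at half of the fitted maximal effect; 0% = DMSO wells and 100% = buffer wells lacking importin beta; nearly all actives have a fitted effect of over 15% in size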
#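 Inhibition scored from the CFP 486 nm/YFP 530 nm FRET ratio 45 min after adding 0.125 microM importin beta to 50 nM Rango biosensor preincubated 5 min with compound (room temperature, PBS with DTT, Tween-20, BSA). No-importin wells as positive control.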
# PLK1 PBD block: inhibitors of human PLK1 polo-box domain binding; Potency, µM, for inactives: max response, negative = inhibition, actives largely listed as inhibitors; Plk1 PBD binding of FITC phosphopeptide, fluorescence polarization; AID 720504; 2.8% of 360,000 active; further: potency means the concentration at half of the fitted maximal effect; series mostly up to about 57 µM; on the % scale 0 is the no-effect control and ±100 the full control effect; nearly all actives have a fitted effect of over 65% in size
# GCN5L2 inh: blocks human GCN5L2 histone acetyltransferase. Q92830. Potency, µM (top dose mostly 58.9 µM), for the others: at the highest dose activity change, negative = inhibition, usual class: inhibitors. GCN5L2 HAT assay, ThioGlo1 CoA-SH fluorescence. AID 504327. 0.21% of 390,000 active; further: potency means the concentration at half of the fitted maximal effect; on the % scale 0 is the no-effect control and ±100 the full control effect
#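 ThioGlo1-coupled HAT assay: 20nM GCN5L2, 70uM acetyl-CoA, 75uM H3(1-25) peptide, pH 7.5. Fluorescence read at 340/540nm at start and after 20 min at room temperature.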
# PI5P4K alpha inh: PI5P4K alpha (human) kinase inhibition; P48426; 1.2% of 330,000 active; max response, %; PI5P4Kalpha enzyme, ADP-Glo luminescence, 60 min; hits give low values; AID 652105; active means max response of -50% or lower; inconclusive means between -30% and -50%; inactive means -30% or higher; further: value at the top dose of about 77 µM; on the % scale 0 is the no-effect control and ±100 the full control effect
#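 Controls without substrate or without enzyme flank wells where PI5P4Kalpha converts substrate using 5 microM ATP (final). Incubation lasts 60 minutes at room temperature; ADP formed is read by ADP-Glo luminescence.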
# VDR inh: vitamin D3 receptor (human) inhibition. P11473. VDR-SRC2-3 peptide fluorescence polarization, 2 h. Potency, µM, inactives show max response, negative = inhibition, hits mostly inhibitors. 0.93% of 400,000 active. AID 504847; further: potency means the concentration at half of the fitted maximal effect; on the % scale 0 is the no-effect control and ±100 the full control effect
# Target sequence (P11473 whole entry, looked up): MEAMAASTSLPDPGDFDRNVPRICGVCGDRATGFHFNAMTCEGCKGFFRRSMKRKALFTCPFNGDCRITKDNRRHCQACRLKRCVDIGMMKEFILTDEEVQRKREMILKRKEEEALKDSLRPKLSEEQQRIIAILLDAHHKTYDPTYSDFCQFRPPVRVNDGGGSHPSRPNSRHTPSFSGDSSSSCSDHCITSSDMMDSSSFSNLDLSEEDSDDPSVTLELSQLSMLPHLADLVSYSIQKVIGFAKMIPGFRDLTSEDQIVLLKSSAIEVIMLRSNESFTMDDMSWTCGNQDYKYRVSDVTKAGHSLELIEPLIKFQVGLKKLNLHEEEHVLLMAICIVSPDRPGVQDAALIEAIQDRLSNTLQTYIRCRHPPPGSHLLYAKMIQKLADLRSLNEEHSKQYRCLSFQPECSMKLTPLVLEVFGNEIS
#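 Measured by FP: displacement of SRC2-3 coactivator peptide from VDR by library compounds, following a two-hour ambient incubation.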
# Rango dissoc inh: inhibitors of RanGTP-induced Rango-importin beta complex dissociation | Biochemical FRET Rango-importin beta, RanGTP-induced dissociation | 0.071% of 340,000 active | O95149+P62826 | AID 540253 | Potency, µM (doses to about 46.1 µM), for the others: at the top dose activity change, negative = inhibition; calls by dose curve; further: potency means the concentration at half of the fitted maximal effect; % of control where 0% means no effect; nearly all actives have a fitted effect of over 45% in size
#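 Compounds preincubate 5 min with complex of recombinant Rango and importin beta in PBS with 1 mM DTT. Ran (0.6 uM) loaded with 2 mM GTP plus 0.2 uM RCC1 starts dissociation; FRET is recorded 45 min later.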
# * marks the source's active call; other numbers are inactive results; ? = inconclusive; . = no result given. Unless noted, the call rests on the fitted dose curve; in most records, active means well fitted curve in the direction sought with a large enough effect; inconclusive means small, poorly fitted or top-dose-only effect, or another doubt; inactive means no such curve, though single readings can be large; an effect the other way counts as inactive or inconclusive.
SMILES,Rango complex inh,PLK1 PBD block,GCN5L2 inh,PI5P4K alpha inh,VDR inh,Rango dissoc inh
O=C(COc1ccccc1)Nc1nc(-c2ccncc2)cs1,-0.1%,26.7µM*,-20.8%,-25.0,-8.8%,9.4%
Cc1ccc2nc(SCC(=O)N3CCN(C(=O)c4ccco4)CC3)[nH]c2c1,2.9%,-14.0%,20.6%,-10.2,-3.7%,12.8%
COc1ccc(S(=O)(=O)NCCc2cn3ccsc3n2)cc1OC,.,.,1.4%,.,1.7%,.
O=C(c1ccc([N+](=O)[O-])cc1)N1CCN(C(=O)c2ccco2)CC1,-1.3%,-8.8%,-4.3%,2.2,11.1%,5.4%
Cc1cc2nn(-c3cccc4ccccc34)nc2cc1N,?,?,-3.7%,5.4,?,-25.4%
Cc1ccc(S(=O)(=O)NN2C(=O)/C(=C/c3ccc(F)cc3)SC2=S)cc1,-2.3%,?,-22.0%,?,-27.4%,5.6%
COc1ccc(CCNC(=O)CCc2c(C)nc3cc(-c4ccccc4OC)nn3c2C)c(OC)c1,.,.,-11.7%,.,0.5%,.
CN(C)/C=N/c1nc(Sc2ccc(C(F)(F)F)cc2[N+](=O)[O-])n[nH]1,0.8%,-4.7%,-8.2%,10.6,-1.9%,0.8%
CCCCCC1(C(=O)OCC)CC(CSC(=N)N)OC1=O (stereo not drawn),-1.0%,29.9µM*,3.4%,-3.0,-20.5%,6.2%
Cc1cccc(N/N=C/c2ccc(O)c(O)c2O)c1,-4.7%,11.9µM*,-9.4%,-23.3,?,-8.9%
CCOc1ccc(CNC(=O)C2CCN(S(=O)(=O)c3cn(C)cn3)CC2)cc1,.,.,-11.1%,.,-0.2%,.
NC(=O)c1ccsc1NC(=O)COc1ccccc1,-0.4%,15µM*,2.9%,.,-17.5%,-15.2%
Cc1cc(Cl)n2c(nc3ccccc32)c1C#N,?,?,-2.1%,-1.1,39.8µM*,?
Oc1ccc(/C=N/NC(=S)Nc2cccnc2)c(O)c1O,?,6.7µM*,-9.0%,-96.4*,50.1µM*,-0.8%
COc1ccc(C)cc1S(=O)(=O)Nc1cccc(-c2ccc(N3CCCCCC3)nn2)c1,?,16.8µM*,?,-18.7,?,0.6%
CC(C)(C)c1n[nH]c2c1CCCC2,0.5%,26.7µM*,2.8%,-2.1,-16.0%,0.3%
CCC(=O)Oc1c(Sc2ccc(Cl)cc2)c(C)nn1-c1ccccc1,.,.,-8.2%,.,79.4µM*,.
CC(C)(C)NC(=O)COC(=O)c1cncc(Br)c1,-1.7%,29.9µM*,28.7%,-15.8,-23.1%,6.6%
COc1ccc2[nH]c3c(c2c1)CCN1C(=O)C(CC(=O)NCc2ccc(OC)c(OC)c2)C[C@H](C(=O)N2CCCCC2)[C@@]31CCc1ccccc1 (stereo partly drawn),-0.1%,21.2µM*,-9.4%,?,?,0.0%
O=C(CCCCCn1c(=O)c2sccc2n(Cc2ccc(Cl)cc2)c1=O)NCc1ccc2c(c1)OCO2,.,.,1.6%,.,89.1µM*,.
COc1cc(OC)c2cc[nH]c2c1,-0.3%,4.9%,2.3%,-6.0,3.3%,20.1%
CC(=O)Nc1ccc(SCC(=O)NC(=O)c2ccc(S(=O)(=O)N(C)C)cc2)cc1,-2.3%,10.6µM*,-3.1%,-29.5,?,0.8%
O=C1C=CC(=O)N1c1ccc(O)cc1,-4.7%,16.8µM*,?,-19.1,25.1µM*,1.0%
CCOc1ncccc1C(=O)Nc1cc(S(=O)(=O)N(CC)CC)ccc1N1CCOCC1,-2.3%,16.8µM*,-11.0%,0.1,79.4µM*,0.2%
CCC[C@@H](CN1CCC[C@H]1CN1C(N)=NC[C@@H]1Cc1ccccc1)N1C[C@@H]([C@H](C)CC)N(CCCC2CCCC2)C1=N,?,-14.2%,-3.8%,-86.7*,2.6%,-15.7%
CCN1CC2([N+](=O)[O-])C=CC(=O)C([N+](=O)[O-])(C1)C2CC(=O)c1ccccc1 (stereo not drawn),-6.5%,?,1.3%,-52.9*,-10.3%,-14.2%
COc1ccccc1NC(=O)CCC(=O)c1ccc(-c2ccccc2)cc1,?,29.9µM*,-10.3%,-23.9,?,-19.0%
Cc1cccc(OCC(=O)N/N=C2/SCC(=O)N2Cc2ccco2)c1,2.2%,10.6µM*,-0.8%,-18.3,-28.9%,-3.3%
CCOc1cccc(/C=N/NC(=S)Nc2cc(S(=O)(=O)N3CCOCC3)ccc2N2CCOCC2)c1O,?,10.2%,-2.2%,-11.2,-12.3%,3.66µM*
COc1ccc(C(C(=O)Nc2ccc(C(C)C)cc2)N(C)C(=O)Cc2cccs2)cc1 (stereo not drawn),.,.,-12.4%,.,-13.5%,.

# Screening results: PubChem, National Center for Advancing Translational Sciences (NCATS)
